# IL-1B inflam inh: qHTS for Inhibitors of Inflammasome Signaling: IL-1-beta AlphaLISA Primary Screen | THP-1 LPS/ATP IL-1B secretion, AlphaLISA, 16 h; active compounds read low | 4.7% of 360,000 active | activity change, % at 57.5 µM; in the data active = activity change below about -50%; inconclusive = mostly about -30% to -49%
#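 Secreted IL-1B measured by AlphaLISA bead assay after 16 h compound exposure of THP-1 cells; compounds (final up to 57.5 uM) added 1 h before LPS (250 ng/mL) and ATP (1.25 mM) stimulation; lower signal means less secretion.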
# DT40 TDP1 no CPT: qHTS for Inhibitors of human tyrosyl-DNA phosphodiesterase 1 (TDP1): qHTS in cells in absence of CPT; DT40 Tdp1-/- hTDP1 cells, no CPT, ATP luminescence, 48 h; Potency, µM (highest dose often 46.2 µM), hits mostly inhibitors; 15% of 420,000 active; also: nearly all actives have a fitted effect of over 55% in size
#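 Seeded 400 DT40-hTDP1 cells/well (vehicle DMSO, no 20 nM CPT); pinned compounds; ≥48 hr at 37 °C; CellTiter-Glo luminescence as viability measure.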
# TDP1 cell CPT: qHTS for Inhibitors of human tyrosyl-DNA phosphodiesterase 1 (TDP1): qHTS in cells in presence of CPT; chicken DT40 Tdp1-/-;hTDP1 cells + 20 nM CPT, ATP luminescence, 48 h; Potency, µM (titrated, usually from 46.2 µM), most hits filed as inhibitors; 12% of 420,000 active; AID 686979, 2013; also: nearly all actives have a fitted effect of over 55% in size
#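 Cell growth measured by CellTiter-Glo luminescence after a minimum 48 h, 37 C compound exposure with 20 nM CPT in Tdp1-knockout DT40 cells stably expressing hTDP1, seeded 400/well; qHTS titration format.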
# HT1080-NT tox: qHTS for induction of synthetic lethality in tumor cells producing 2HG: qHTS for the HT-1080-NT fibrosarcoma cell line; HT-1080-NT fibrosarcoma viability, CellTiter-Glo ATP luminescence, 48 h; Potency, µM (top dose mostly 46.1 µM), actives largely listed as cytotoxic; 1.6% of 360,000 active; AID 686970, 2013;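 also: NT is the 2HG producing partner of a matched IDH1 knockdown line; nearly all actives have a fitted effect of over 55% in size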
#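 Read-out is CellTiter-Glo luminescence after 10 minutes at room temperature, following 48 hours' compound treatment of HT-1080-NT cells (750 cells/well, RPMI, 5% FBS, 37 degrees C).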
# HT1080 IDH1KD tx: qHTS for induction of synthetic lethality in tumor cells producing 2HG: qHTS for the HT-1080-IDH1KD cell line; 2% of 360,000 active; Potency, µM (series often up to 46.1 µM), hits mostly cytotoxic; HT-1080 IDH1 knockdown viability, ATP luminescence, 48 h; AID 686971, 2013
#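 Luminescent ATP read-out (CellTiter-Glo, 10 min at room temperature) after 48 h compound exposure at 37 °C gave viability of IDH1-knockdown HT-1080 cells. Activity was normalised to DMSO and cell-free wells, then fitted as concentration-response curves.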
# ELG1 DNA repair: qHTS screen for small molecules that inhibit ELG1-dependent DNA repair in human embryonic kidney (HEK293T) cells expressing luciferase-tagged ELG1. 2.3% of 330,000 active. HEK293T ELG1-luciferase reporter, luminescence, 16 h; DNA damage induced by 5-fluorouridine. Potency, µM (highest dose often 46.1 µM), actives largely listed as inhibitors; also: nearly all actives have a fitted effect of over 55% in size
#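 5-Fluorouridine DNA damage + compound/DMSO, 2,000 cells/well, 16 h, 37 °C/5% CO2. ONE-Glo, 30 min RT, luminescence. Readout = decrease in reporter signal.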
# A number is an active result; 0 = inactive; ? = inconclusive; - = no result given; [ ] = remark or other dose. Compounds with a hit are over-represented: about 19% of the library has one in this group of screens. Unless noted, calls follow the shape of the dose curve; as a rule, active = well fitted curve in the direction sought with a large enough effect; inconclusive = small, poorly fitted or top-dose-only effect, or another doubt; inactive = no such curve, though single readings can be large; an effect the other way counts as inactive or inconclusive.
SMILES,IL-1B inflam inh,DT40 TDP1 no CPT,TDP1 cell CPT,HT1080-NT tox,HT1080 IDH1KD tx,ELG1 DNA repair
COc1cc(N(C)C)ccc1/C=C/c1ccnc2ccccc12,-,25.1µM,10µM,-,-,-
CC1=NN(c2ccccc2)C(=O)/C1=C/N(C)C,0,0,?,0,0,0
O=C(O)/C(=C\c1ccc(-c2ccccc2[N+](=O)[O-])o1)c1ccccc1,0,0,0,0,0,0
CN(C)/N=C/c1cc([N+](=O)[O-])ccc1O,0,?,0,0,0,0
O=C(O)c1ccc(NC(=O)c2cn(-c3ccccc3)nc2-c2ccc(F)cc2)cc1,0,?,?,0,0,?
c1coc(CSSCc2ccco2)c1,0,?,?,0,0,0
CCCN(CCC)CCNC(=O)c1cc2c(=O)n(CC)c3ccccc3c2s1,0,?,0,0,0,?
Cc1ccc(-c2cc(-c3ccco3)c3c(N)c(C(=O)NN)oc3n2)cc1,0,?,?,0,?,13µM
CC(=O)Nc1cccc(-c2ccnc3c2CC(C(=O)NCCN(C)C)O3)c1 (stereo not given),0,0,0,0,0,-
CCN(C(=O)c1cc(S(=O)(=O)N2CCCC2)cn1C)c1ccc(OC)cc1,-,0,0,-,-,-
COc1ccc(CN2CCCN(CC(=O)Nc3cc(C)ccc3C)S2(=O)=O)cc1,-,21µM,21µM,-,-,-
Cc1ccccc1-c1noc(CSc2nc3ccccc3[nH]2)n1,-,6.51µM,18.4µM,-,-,-
Cc1ccc(Cn2c(SCC(=O)N(C)C3CCS(=O)(=O)C3)nc3ccccc3c2=O)cc1 (stereo not given),-55,?,0,0,0,0
COC(=O)c1ccccc1NC(=O)N1CCc2c(sc3c2CCCC3)C1c1ccc(F)cc1 (stereo not given),-,0,0,-,-,-
CSc1cccc(NC(=O)Cn2c(=O)n(Cc3ccccc3)c(=O)c3sc4ccccc4c32)c1,-,?,0,-,-,-
CCSCCc1nnc(NC(=O)Nc2cccc(C(F)(F)F)c2)s1,-69,2.3µM,4.1µM,?,?,?
OC1(c2cccc(C(F)(F)F)c2)CCN(Cc2nnnn2CCc2ccccc2)CC1,0,20.6µM,23.1µM,0,0,?
COc1ccc(CCNc2nc(C)nc3c2oc2ccccc23)cc1OC,?,4.11µM,3.66µM,0,0,10.3µM
CCCCCCNC(=O)O[C@H]1Cn2c(=O)n(CCCCCC)c(=O)n2[C@@H]2CN(S(=O)(=O)c3ccc(C)cc3)C[C@]12O,?,20.6µM,?,?,?,-
Clc1ccc(/C=N/NC(=Nc2ccccc2)c2ccccn2)c(Cl)c1,0,29.1µM,?,0,0,?
O=C(Cc1ccc(Cl)cc1)Nc1cccc(-c2nnc(-c3ccco3)o2)c1,0,?,?,?,?,0
COc1cc(Cl)ccc1OC1(C)CCN(Cc2ccc(-c3ccccn3)cc2)C1 (stereo not given),0,15µM,?,16µM,?,-
CCOC(=O)C1CCCN(C(=O)CN2C(=O)NC(C)(c3ccc4ccccc4c3)C2=O)C1 (stereo not given),0,0,0,0,0,0
Nc1ccc(CSc2ccc(Cl)cc2)c(Cl)c1,0,0,0,0,0,-
CCCNC(=O)C1(C)CCCN(C/C=C/c2ccccc2)C1 (stereo not given),0,0,0,0,0,-
SMILES,IL-1B inflam inh,DT40 TDP1 no CPT,TDP1 cell CPT,HT1080-NT tox,HT1080 IDH1KD tx,ELG1 DNA repair
Cc1cc(Nc2ccccc2C)nc(-n2nc(C)cc2C)n1,-,5.2µM,4.6µM,-,-,-
CCN(CC)S(=O)(=O)c1ccc(N2CCN(C)CC2)c(NC(=O)Nc2ccc(C)cc2)c1,-,?,?,8.2µM,21µM,?
Cc1cc(C)c2nc(SCC(=O)NCC3CCCO3)c(C#N)cc2c1 (stereo not given),-51,0,0,0,0,0
Cc1cnc(C(=O)Nc2ccc(C)c(S(=O)(=O)N(C)C)c2)cn1,0,15µM,?,0,0,?
Cc1cccc(Nc2nnc(SCC(=O)Nc3ccccc3[N+](=O)[O-])s2)c1,0,16.4µM,?,0,0,0
NN=C1c2ccccc2-c2ccc(N)cc21,0,?,?,0,0,-
CCCCCCCCCCCCC/C=C/[C@@H](O)[C@H](CO)NCCCCCCCC,-,0[4.12 µM],0[4.12 µM],-,-,-
O=C(CN(CCc1ccccc1)S(=O)(=O)c1ccc(Br)cc1)N/N=C/c1ccccc1C(=O)O,0,0,0,0,0,0
CC1CCN(Cc2c(O)ccc3c(=O)c(Oc4ccccc4Cl)c(C(F)(F)F)oc23)CC1,-,21µM,?,-,-,-
COc1ccc(-c2coc3c(CN4CCCCC4C)c(O)ccc3c2=O)cc1 (stereo not given),0,18µM,6.5µM,0,0,?
Cc1cccc(N2CCN(C(=O)c3cn(C)c4ccc(S(=O)(=O)N(C)C)cc4c3=O)CC2C)c1 (stereo not given),-,?,0,-,-,-
Fc1ccc(CO/N=C2\CCCc3nonc32)cc1,0,0,0,0,0,?
O=C(Nc1cccc(S(=O)(=O)Nc2ccc(Cl)cc2)c1)c1cc2c(s1)CCCC2,-81.0,?,?,20.6µM,20.6µM,?
COC(=O)/C=C1\OCc2cc(OC)c(OCc3ccccc3)cc21,0,21µM,?,0,0,-
Cc1ccc(CN2CC(C(=O)NC3CCCC(C)C3C)CC2=O)cc1 (stereo not given),0,?,18µM,0[9.24 µM],0,0
CC(C)(C)c1ccc(C(=O)Nc2ccc(CN3CCS(=O)(=O)CC3)cc2)cc1,-60.4,20.6µM,16.4µM,0,?,0
CCOC(=O)c1c(C)n(C)c2ccc(OC(=O)c3ccoc3)cc12,0,0,0,?,0,0

# High-throughput results as filed in PubChem BioAssay.
